# LmPK inh: blocks Leishmania mexicana pyruvate kinase activity; Q27686; purified LmPK, Kinase-Glo ATP luminescence, 1 h; Potency, µM (series often up to 57.5 µM), without a hit: at the top dose activity change, negative = inhibition, actives largely listed as inhibitors; hit rate 0.37% among 290,000; also: potency is read from the fitted curve at half-maximal effect; % is scaled to controls: 0 for no effect and ±100 for the full control effect
#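 0.1 nM LmPK, 0.5 mM PEP, 0.1 mM ADP; 50 mM imidazole pH 7.2, 7 mM MgCl2, 50 mM KCl; 1 h RT. Kinase-Glo luminescence readout, normalized to no-enzyme (full inhibition) and uninhibited wells.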
# CHX counter: affects cycloheximide protein synthesis inhibition readout, counter-screen; max response, %; AID 2314; hit rate 12% among 300,000; cell reporter, cycloheximide protein synthesis inhibition counterscreen; in the data active = max response mostly above about 13%, no sharp cut-off; inactive = mostly below about 14%; also: read at 38.3 µM for the half of the compounds with a filed dose; 0% is about no effect
# Shiga toxin inh: blocks Shiga toxin action in Vero cells. hit rate 9.2% among 290,000. Vero cells, Shiga toxin protein synthesis inhibition reporter. AID 2315. inhibition, % at 38.7 µM; in the data active = inhibition mostly above about 28%, no sharp cut-off; inactive = mostly below about 43%; also: 0% is about no effect
# Tb PYK inh: T. brucei pyruvate kinase inhibition; Q57TT1; Potency, µM (highest dose often 76.8 µM), for inactives: at the top dose activity, negative = inhibition, hits mostly inhibitors; TbPYK enzyme, Kinase-Glo Plus ATP luminescence, 45 min; hit rate 0.12% among 410,000; AID 624173; also: potency is read from the fitted curve at half-maximal effect; % is scaled to controls: 0 for no effect and ±100 for the full control effect; nearly all actives have a fitted effect of over 50% in size
#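 Quantitative HTS: titrated library compounds versus trypanosomal pyruvate kinase in TEA buffer (pH 7.2) containing KCl, MgCl2, BSA and Tween-20. Reactions were initiated with ADP, 130 uM final. Kinase-Glo Plus luminescence was read after 45 min at RT.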
# Giardia FBPA inh: inhibitors of Giardia lamblia fructose-1,6-bisphosphate aldolase | A8B2U2 | purified Giardia FBPA | Potency, µM (top dose mostly 59.6 µM), for the others: at the highest dose activity, negative = inhibition, hits mostly inhibitors | hit rate 0.71% among 290,000 | AID 2451; also: potency is read from the fitted curve at half-maximal effect; % is scaled to controls: 0 for no effect and ±100 for the full control effect; nearly all actives have a fitted effect of over 55% in size
# Target sequence (A8B2U2 whole entry, looked up): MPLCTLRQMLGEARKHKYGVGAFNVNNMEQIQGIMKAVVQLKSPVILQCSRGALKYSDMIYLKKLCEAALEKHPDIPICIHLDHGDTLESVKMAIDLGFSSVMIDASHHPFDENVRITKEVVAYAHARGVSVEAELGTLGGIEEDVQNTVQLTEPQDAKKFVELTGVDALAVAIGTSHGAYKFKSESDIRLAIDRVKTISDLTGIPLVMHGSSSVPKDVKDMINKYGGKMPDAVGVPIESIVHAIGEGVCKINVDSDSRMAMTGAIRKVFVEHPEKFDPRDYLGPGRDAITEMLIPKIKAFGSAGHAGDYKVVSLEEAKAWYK
#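 Giardia FBPA (40 nM reagent) was preincubated 10 min at RT with compound (up to 57.5 uM final), then substrate plus GAPDH/TPI/NAD/arsenate coupling system with diaphorase/resazurin was added; resorufin fluorescence (525/598 nm) was read after 20 min.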
# RE007 growth inh: less growth of the S. pombe RE007 Vpr strain | S. pombe RE007 Vpr strain, BacTiter-Glo ATP luminescence, 24 h | Potency, µM (doses to about 92.2 µM), for inactives: at the highest dose activity change, negative = less growth, hits mostly inhibitors | hit rate 0.21% among 360,000; active = well fitted falling curve with a large enough effect; inconclusive = small, poorly fitted or top-dose-only effect; inactive = no such curve, though single readings can be large or run the other way; also: potency is read from the fitted curve at half-maximal effect; % is scaled to controls: 0 for no effect and ±100 for the full control effect; nearly all actives have a fitted effect of over 50% in size
#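 Fission yeast RE007 carrying one integrated HIV-1 vpr copy, seeded at OD 0.01 in PMG+AL medium with 23 nL pinned compound. Grown 24 h at 30 degrees; viability read by BacTiter-Glo luminescence after 5 min.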
# * marks the source's active call; other numbers are inactive results; ? = inconclusive; / = not tested or not shown; + = active, no number; [ ] = dose if it differs, or a comment. The full list was thinned out, with hits kept by preference. Unless noted, calls follow the shape of the dose curve; as a rule, active = well fitted curve in the direction sought with a large enough effect; inconclusive = small, poorly fitted or top-dose-only effect, or another doubt; inactive = no such curve, though single readings can be large; an effect the other way counts as inactive or inconclusive.
SMILES,LmPK inh,CHX counter,Shiga toxin inh,Tb PYK inh,Giardia FBPA inh,RE007 growth inh
Cc1nn(-c2ccc3nnc(C)n3n2)c(C)c1CCC(=O)Nc1ccc(OC(F)(F)F)cc1,/,/,/,-3%,/,/
Cc1cc(C)c(Cn2c(=O)n(CCCC(=O)NCc3ccc4c(c3)OCO4)c(=O)c3sccc32)c(C)c1,/,/,/,0%,/,/
COc1ccc2c(c1)C(=NNc1ccc(C(=O)O)cc1)c1cc(OC)ccc1-2,-1%,9,43,7%,0%,/
Cc1nc(C)c(C(=O)Nc2ccc(Oc3ccccc3)cc2)o1,-9%,26*,25*,-11%,-3%,15%
CCOc1cccc(OCCOCCN(C)Cc2ccccc2)c1,-2%,-1,-7,2%,7%,-13%
Cc1cc(Cl)ccc1OCC(=O)N1CCC(c2nc3ccccc3o2)CC1,/,/,/,0%,/,/
CCc1nccn1-c1cc(C(C)(C)C)nc2c(-c3ccc(Cl)cc3)cnn12,2%,19,22,-6%,3%,-19%
Cc1ccc2[nH]c(O)c(N=Nc3nc4ccccc4s3)c2c1,5%,-2,-5,-5%,-3%,22%
CCn1nnc2sc3c(c2c1=O)CCC(C)C3 (configuration not stated),3%,38*,25,0%,5%,-12%
O=[N+]([O-])c1cc2c(cc1CN1CCN(c3ccccc3)CC1)OCO2,-2%,35*,/,-6%,-1%,-10%
COCCNC(=O)C(c1ccc(C)cc1)N(C(=O)CCC(=O)Nc1ccccn1)C1CCCCC1 (configuration not stated),-2%,-10,3,2%,/,26%
O=[N+]([O-])c1ccc(O)c(/C=N/Nc2nc3ccccc3[nH]2)c1,0%,19*,9,-7%,-11%,50%
c1ccc(-c2cn3nc(-c4ccccc4)cnc3n2)cc1,-15%,49*,+,-11%,0%,-6%
Oc1ccccc1Nc1nc(NCc2ccco2)c2ccccc2n1,4%,-1,15,8%,-10%,10%
O=C(NCc1nnnn1-c1ccc(F)c(F)c1)C(=O)c1c[nH]c2ccccc12,/,/,/,3%,/,1%
Cn1nccc1C(=O)Nc1ccc2c(c1)OCO2,-26%,28*,107*,-17%,/,-9%
CCCC1O[C@@H]2C[C@H]3[C@@H]4CCC5=CC(=O)C=C[C@]5(C)C4[C@@H](O)C[C@]3(C)[C@]2(C(=O)CO)O1 (some centres not stated),/,/,/,/,-2%,/
CCc1cc2c(=O)n(-c3ccccc3)cnc2s1,-1%,53*,105*,2%,9%,10%
CCc1ccc(NC(=O)Cn2c(-c3cncs3)nc3ccccc32)cc1,/,/,/,-1%,/,/
O=C(N/N=C/c1ccoc1)c1ccccc1Br,2%,7,2,-2%,2%,-15%
COc1ccc2c(=O)c3ccccc3oc2c1,-11%,33*,42*,-2%,-6%,-9%
Cc1nn(C(=O)c2ccc(Cl)cc2)c(C)c1S(=O)(=O)N1CCOCC1,/,/,/,-5%,/,/
Cc1ccc(NC(=O)C2COc3ccccc3O2)nc1 (configuration not stated),-6%,40*,56,1%,6%,-8%
COc1cccc(NC(=O)c2ccc3nc(C)sc3c2)c1,-5%,38*,60*,-14%,-17%,-5%
CC(=O)N1CCN(c2ccc(Nc3ncnc4c3oc3ccccc34)cc2)CC1,-13%,43*,128,-11%,-17%,-11%
SMILES,LmPK inh,CHX counter,Shiga toxin inh,Tb PYK inh,Giardia FBPA inh,RE007 growth inh
CC1CCN(C(=O)CSc2nc3ncccc3[nH]2)CC1,8%,20*,28,-6%,/,-3%
CCc1ccc(NS(=O)(=O)c2ccc3[nH]cc(C(=O)N4CCc5ccccc54)c(=O)c3c2)cc1,2%,35*,25*,-4%,13%,-10%
O=c1c(Cl)c(NCCCO)cnn1-c1nc2ccccc2[nH]1,14µM*,84*,137*,?,-1%,?
COCCn1c(C)cc(C(=O)COc2cccnc2[N+](=O)[O-])c1C,0%,32*,53*,1%,?,-6%
CCc1ccc(-n2nc(CO)c(C(=O)NCCc3ccccc3)n2)cc1,/,/,/,2%,/,/
CC1=C(C(=O)Nc2ccccn2)C(c2ccc(Cl)cc2Cl)NC(=S)N1 (configuration not stated),-3%,35*,111*,-1%,0%,-17%
Cc1cccc(Cn2nc(C(C)(C)C)cc2C(=O)Nc2ccc(F)cc2)c1,2%,18*,36,-7%,-8%,14%
COc1ccc(OCCN2C(=O)c3cccc(N)c3C2=O)cc1,0%,32*,74*,2%,-7%,12%
CC(=O)c1ccc(NC(=O)C(C)OC(=O)c2cccc(-n3cnnn3)c2)cc1 (configuration not stated),/,/,/,-5%,/,22%
Cc1noc(C)c1C(=O)OCC(=O)c1cc(C)n(Cc2ccccc2Cl)c1C,-9%,45*,63*,-2%,-9%,16%
COc1ccccc1-c1nnc(C2CCN(S(=O)(=O)c3ccc(CC(C)C)cc3)CC2)o1,/,/,/,-3%,/,/
Cc1ccc(C2=NN(CC(=O)NC(C)c3ccccc3)C(=O)CC2)cc1 (configuration not stated),/,/,/,0%,/,/
Oc1cccc2ccc(/C=C/c3cccs3)nc12,22µM*,36*,68*,-9%,-13%,?
Cc1c(C(=O)Nc2cccc(F)c2)oc2c1-c1nn(Cc3c(F)cccc3Cl)cc1CC2,/,/,/,-17%,/,/
O=C(NCc1ccco1)c1cc(-c2ccc(F)cc2)on1,2%,59*,92*,1%,16%,5%
O=C(Nc1nc(-c2cccc([N+](=O)[O-])c2)cs1)C(c1ccccc1)c1ccccc1,0%,-1,12,-7%,-6%,15%
C(=C\c1ccccc1)/C=N/Nc1nc2ccccc2s1,2%,34*,95*,2%,0%,9%
Cc1ccc(C)c(Nc2nn3c(=O)c4ccc(C(=O)NCc5cccs5)cc4nc3s2)c1,/,/,/,-4%,/,/
O=C(COc1ccccc1F)Nc1ccc(-c2nc3ccccc3s2)cc1,/,/,/,-4%,/,/
COc1ccc(S(=O)(=O)c2nnn(-c3ccc(C(C)C)cc3)c2C)cc1,/,/,/,3%,/,/
CCc1ccc(/C=N/NC(=O)c2cc(C)on2)s1,1%,35*,+,-8%,0%,3%
COc1ccc(Cn2c(SCc3ccc(C(=O)NC(C)C)cc3)nc3cccnc32)cc1,/,/,/,0%,/,/
COc1cccc(CNC(=O)CN2C(=O)N(c3cc(C)ccc3C)S(=O)(=O)c3ccccc32)c1OC,/,/,/,3%,/,/
COc1ccc(C(=O)Nc2nnc(SCC(=O)NC3CCCC3)s2)c(OC)c1,9%,42*,96*,8%,-2%,-6%
CN(Cc1ccccc1)C(=O)c1c[nH]c2ccc(S(=O)(=O)Nc3ccccc3F)cc2c1=O,/,/,/,2%,/,/

# Screening data from PubChem.
